Experimental data: PubChem BioAssay (NCI)
Compounds without any hit were thinned out: in the full panel of roughly 83,000, 20% have a hit.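 Values shown are percent growth following 48 h exposure of cells in 96-well plates to a single concentration of compound; below 10 was considered active.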 Activity calls are given as the source filed them.

What was measured:
Test in all cases: NCI-60 one-dose screen, 48 h (100 = growth as untreated, 0 = no growth, -100 = all killed)
Conditions in all cases: 10 µM unless noted
SR leukemia = test system: SR leukemia
RPMI-8226 leukemia = test system: RPMI-8226 leukemia
OVCAR-8 ovarian = test system: OVCAR-8 ovarian
OVCAR-5 ovarian = test system: OVCAR-5 ovarian
OVCAR-4 ovarian = test system: OVCAR-4 ovarian
SK-OV-3 ovarian = test system: SK-OV-3 ovarian
IGROV1 ovarian = test system: IGROV1 ovarian
HS 578T breast = test system: HS 578T breast
NCI/ADR-RES ovarian = test system: NCI/ADR-RES ovarian
T-47D breast = test system: T-47D breast
BT-549 breast = test system: BT-549 breast
MDA-MB-435 melanoma = test system: MDA-MB-435 melanoma
SW-620 colon = test system: SW-620 colon
MCF7 breast = test system: MCF7 breast
HCT-116 colon = test system: HCT-116 colon
HCC-2998 colon = test system: HCC-2998 colon
KM12 colon = test system: KM12 colon

Measured: growth

COc1ccc(CCOc2cc3c(cc2OC)CCN(C(=O)NCc2cocn2)C3c2ccc(C)cc2C)cc1 (stereo unspecified)
inactive: OVCAR-8 ovarian 17.9% | OVCAR-5 ovarian 28.6% | OVCAR-4 ovarian 51.5% | SK-OV-3 ovarian 38% | IGROV1 ovarian 12.9% | T-47D breast 49% | SW-620 colon 23% | MCF7 breast 13.5% | HCC-2998 colon 11.5% | KM12 colon 11.4%
active: SR leukemia 5.38% | RPMI-8226 leukemia 7.04% | HS 578T breast -4.03% | NCI/ADR-RES ovarian 4.95% | BT-549 breast -17% | MDA-MB-435 melanoma 8.73% | HCT-116 colon 6.95%

C[C@@H]1C[C@H]2C(=O)O[C@@H](C)C(NC(=O)[C@H](Cc3cc(F)cc(F)c3)NC(=O)Nc3ccc(Cl)cc3F)C(=O)N3CCC[C@H]3C(=O)N3CCCC[C@H]3C(=O)N[C@@H](CO)C(=O)N2C1 (stereo partly specified)
inactive: SR leukemia 31.2% | RPMI-8226 leukemia 14.9% | OVCAR-8 ovarian 21.9% | OVCAR-5 ovarian 35.3% | OVCAR-4 ovarian 22.6% | SK-OV-3 ovarian 22.1% | IGROV1 ovarian 47.9% | HS 578T breast 33.4% | NCI/ADR-RES ovarian 47.5% | T-47D breast 34.4% | BT-549 breast 35.3% | MDA-MB-435 melanoma 19.5% | SW-620 colon 39.9% | MCF7 breast 16.1% | HCC-2998 colon 26% | KM12 colon 42%
active: HCT-116 colon 9.85%

CCC(NC(c1cc2cccc3ccc4cccc1c4c32)c1nnnn1C(C)(C)C)C1CCCCC1 (stereo unspecified)
inactive: SR leukemia 40.9% | RPMI-8226 leukemia 28.1% | OVCAR-8 ovarian 73.2% | OVCAR-5 ovarian 84.6% | OVCAR-4 ovarian 46.5% | SK-OV-3 ovarian 70.8% | IGROV1 ovarian 65.2% | HS 578T breast 84.5% | NCI/ADR-RES ovarian 74.4% | T-47D breast 74.6% | BT-549 breast 50.5% | MDA-MB-435 melanoma 60% | SW-620 colon 61.5% | MCF7 breast 48.2% | HCT-116 colon 40.6% | HCC-2998 colon 90.3% | KM12 colon 67.8%

COc1ccc(C(=O)Nc2ncc(Cc3ccccc3Cl)s2)cc1
active: HS 578T breast 8.76% | NCI/ADR-RES ovarian 5.87% | MDA-MB-435 melanoma -5.1% | HCT-116 colon 7.77% | HCC-2998 colon 6.97% | KM12 colon 9.41%
inactive: SR leukemia 16.4% | RPMI-8226 leukemia 22.2% | OVCAR-8 ovarian 12.3% | OVCAR-5 ovarian 36.5% | OVCAR-4 ovarian 62.1% | SK-OV-3 ovarian 29% | IGROV1 ovarian 28.2% | T-47D breast 34.3% | BT-549 breast 54.8% | SW-620 colon 25.3% | MCF7 breast 14.3%

CNCc1cccc2c1OCCCCCCC(C)(O)CC(C)(C)S(=O)(=O)c1ccc(cc1)-c1cnc(N)c(n1)C(=O)N2 (stereo unspecified)
inactive: OVCAR-8 ovarian 55.3% | OVCAR-5 ovarian 55.9% | OVCAR-4 ovarian 30.3% | SK-OV-3 ovarian 38.1% | HS 578T breast 24.1% | NCI/ADR-RES ovarian 43.2% | T-47D breast 56.1% | BT-549 breast 27.9%
active: SR leukemia -36.6% | RPMI-8226 leukemia -41.9% | IGROV1 ovarian 3.36% | MDA-MB-435 melanoma -85.6% | SW-620 colon 5.13% | MCF7 breast -58.1% | HCT-116 colon -82.3% | HCC-2998 colon -6.01% | KM12 colon -68.1%

CCNC(=O)N1CCc2cc(OC)c(OCCc3ccc(OC)nc3)cc2C1c1ccc(OC)cc1C (stereo unspecified)
inactive: SR leukemia 10.9% | RPMI-8226 leukemia 31.4% | OVCAR-8 ovarian 42.4% | OVCAR-5 ovarian 51% | OVCAR-4 ovarian 67.1% | SK-OV-3 ovarian 54.6% | IGROV1 ovarian 33.8% | HS 578T breast 29.8% | NCI/ADR-RES ovarian 23.5% | T-47D breast 49% | BT-549 breast 29.2% | MDA-MB-435 melanoma 15% | SW-620 colon 16% | MCF7 breast 22.2% | HCT-116 colon 14.4% | HCC-2998 colon 42.8% | KM12 colon 21.2%

CCOC(=O)c1c(Nc2ccccc2)nn2c(-c3ccc(Cl)cc3)ccnc12
inactive: SR leukemia 72.7% | RPMI-8226 leukemia 91.7% | OVCAR-8 ovarian 80.6% | OVCAR-5 ovarian 87.2% | OVCAR-4 ovarian 66.5% | SK-OV-3 ovarian 75.4% | IGROV1 ovarian 80.5% | HS 578T breast 72.6% | NCI/ADR-RES ovarian 63.6% | T-47D breast 64.2% | BT-549 breast 103% | MDA-MB-435 melanoma 84.2% | SW-620 colon 84.2% | MCF7 breast 81.3% | HCT-116 colon 61.1% | HCC-2998 colon 91% | KM12 colon 89.1%

Nc1nc(-c2cccc([N+](=O)[O-])c2)c(N=Nc2cccc([N+](=O)[O-])c2)s1
active: OVCAR-4 ovarian -15.2% | SK-OV-3 ovarian -78% | BT-549 breast -41.4% | HCT-116 colon -44.1%
inactive: SR leukemia 67.5% | RPMI-8226 leukemia 34.3% | OVCAR-8 ovarian 19.9% | OVCAR-5 ovarian 53.4% | IGROV1 ovarian 27.6% | HS 578T breast 37.6% | NCI/ADR-RES ovarian 18.6% | T-47D breast 31% | MDA-MB-435 melanoma 36.2% | SW-620 colon 18.5% | MCF7 breast 13.1% | HCC-2998 colon 59.8% | KM12 colon 48.2%

CN(C)CCN(C)c1ccc2ncc(C#Cc3cncc(C(=O)Nc4ccc(CN5CCN(C)CC5)c(C(F)(F)F)c4)c3)n2n1
active: SR leukemia -17.4% | RPMI-8226 leukemia -33.9% | OVCAR-4 ovarian -0.365% | SW-620 colon -44.9% | MCF7 breast -63.7% | HCT-116 colon -85.9% | KM12 colon -39.8%
inactive: OVCAR-8 ovarian 63.6% | OVCAR-5 ovarian 91.5% | SK-OV-3 ovarian 118% | IGROV1 ovarian 45.5% | HS 578T breast 59.9% | NCI/ADR-RES ovarian 37.1% | T-47D breast 101% | BT-549 breast 111% | MDA-MB-435 melanoma 48.4% | HCC-2998 colon 33.9%

Cc1cc2ncc(-c3cc4ccccc4c(N4CCN(C)CC4)n3)nc2cc1C
inactive: OVCAR-8 ovarian 67.9% | OVCAR-5 ovarian 31.9% | OVCAR-4 ovarian 37.6% | SK-OV-3 ovarian 87.5% | IGROV1 ovarian 42.3% | HS 578T breast 61.9% | NCI/ADR-RES ovarian 40.2% | BT-549 breast 85.9%
active: SR leukemia -39.9% | RPMI-8226 leukemia -12.2% | T-47D breast -54% | MDA-MB-435 melanoma -87.8% | SW-620 colon 1.46% | MCF7 breast -65% | HCT-116 colon -85.7% | HCC-2998 colon -84.2% | KM12 colon -3.53%

N#Cc1c(Nc2ccccc2)nn2c(-c3ccc([N+](=O)[O-])cc3)ccnc12
inactive: SR leukemia 103% | RPMI-8226 leukemia 94.1% | OVCAR-8 ovarian 99.9% | OVCAR-5 ovarian 99.6% | OVCAR-4 ovarian 108% | SK-OV-3 ovarian 111% | IGROV1 ovarian 100% | HS 578T breast 102% | NCI/ADR-RES ovarian 101% | T-47D breast 110% | BT-549 breast 99.5% | MDA-MB-435 melanoma 97.4% | SW-620 colon 103% | MCF7 breast 93.2% | HCT-116 colon 99.3% | HCC-2998 colon 106% | KM12 colon 102%

O=C1/C(=C/C=C/c2ccco2)SC(=S)N1c1ccccc1
inactive: SR leukemia 43.8% | RPMI-8226 leukemia 53.6% | OVCAR-8 ovarian 66.4% | OVCAR-5 ovarian 88% | OVCAR-4 ovarian 90.9% | SK-OV-3 ovarian 110% | IGROV1 ovarian 44.3% | HS 578T breast 102% | NCI/ADR-RES ovarian 51.2% | T-47D breast 76.8% | BT-549 breast 65.2% | MDA-MB-435 melanoma 89.1% | SW-620 colon 98.9% | MCF7 breast 57.4% | HCT-116 colon 35.3% | HCC-2998 colon 87.3% | KM12 colon 94.4%

O=C(Nc1nonc1-c1ccccc1)c1ccc(C(F)(F)F)cc1
inactive: SR leukemia 85.6% | RPMI-8226 leukemia 74.2% | OVCAR-8 ovarian 86.6% | OVCAR-5 ovarian 100% | OVCAR-4 ovarian 91.2% | SK-OV-3 ovarian 112% | IGROV1 ovarian 96.4% | HS 578T breast 101% | NCI/ADR-RES ovarian 85.2% | T-47D breast 76% | BT-549 breast 85.5% | MDA-MB-435 melanoma 82.7% | SW-620 colon 94.6% | MCF7 breast 72.3% | HCT-116 colon 86.2% | HCC-2998 colon 101% | KM12 colon 97.4%

Nc1nc(-c2cccc([N+](=O)[O-])c2)c(N=Nc2ccc(Br)cc2)s1
active: OVCAR-8 ovarian -28.7% | OVCAR-5 ovarian -12.1% | OVCAR-4 ovarian -33.2% | SK-OV-3 ovarian -83.7% | IGROV1 ovarian -13.3% | HS 578T breast 0.349% | NCI/ADR-RES ovarian -21.7% | T-47D breast -26.9% | BT-549 breast -29.6% | MDA-MB-435 melanoma 0.572% | SW-620 colon -34.5% | MCF7 breast 7.63% | HCT-116 colon -76.6% | HCC-2998 colon -31.6%
inactive: SR leukemia 50.7% | RPMI-8226 leukemia 15% | KM12 colon 15.4%

CC(O)c1cc2ccccc2c(=O)o1 (stereo unspecified)
inactive: SR leukemia 96.2% | RPMI-8226 leukemia 96.8% | OVCAR-8 ovarian 102% | OVCAR-5 ovarian 103% | OVCAR-4 ovarian 100% | SK-OV-3 ovarian 99.8% | IGROV1 ovarian 107% | HS 578T breast 103% | NCI/ADR-RES ovarian 101% | T-47D breast 104% | BT-549 breast 105% | MDA-MB-435 melanoma 96.3% | SW-620 colon 98.9% | MCF7 breast 91.5% | HCT-116 colon 108% | HCC-2998 colon 99.9% | KM12 colon 106%

Cc1ccc(CSc2nc(-c3ccc(Cl)cc3)c(C#N)c(N3CCOCC3)n2)cc1
inactive: SR leukemia 85.6% | RPMI-8226 leukemia 82.2% | OVCAR-8 ovarian 97.2% | OVCAR-5 ovarian 100% | OVCAR-4 ovarian 89.8% | SK-OV-3 ovarian 98.2% | IGROV1 ovarian 106% | HS 578T breast 107% | NCI/ADR-RES ovarian 94.8% | T-47D breast 79% | BT-549 breast 115% | MDA-MB-435 melanoma 94.8% | SW-620 colon 96% | MCF7 breast 88.6% | HCT-116 colon 90% | HCC-2998 colon 104% | KM12 colon 96.5%

Nc1ncc(-c2ccc(NS(=O)(=O)c3ccc(Cl)c(Cl)c3)cc2)[nH]1
inactive: SR leukemia 76.6% | RPMI-8226 leukemia 59.1% | OVCAR-8 ovarian 92.9% | OVCAR-5 ovarian 90.4% | OVCAR-4 ovarian 93.9% | SK-OV-3 ovarian 94.5% | IGROV1 ovarian 88.8% | HS 578T breast 79.5% | NCI/ADR-RES ovarian 98.3% | T-47D breast 76.7% | BT-549 breast 69.9% | MDA-MB-435 melanoma 96.4% | SW-620 colon 91.3% | MCF7 breast 75% | HCT-116 colon 99.3% | HCC-2998 colon 91.2% | KM12 colon 89.6%

CC[C@H](CO)Nc1ccc2ncc(C#Cc3cncc(C(=O)Nc4ccc(CN5CCN(C)CC5)c(C(F)(F)F)c4)c3)n2n1
active: SR leukemia -42.9% | RPMI-8226 leukemia -44.8% | OVCAR-8 ovarian -58.1% | OVCAR-5 ovarian -38.1% | OVCAR-4 ovarian -47.7% | SK-OV-3 ovarian -45.6% | IGROV1 ovarian -33.1% | HS 578T breast -43.9% | T-47D breast -69.5% | BT-549 breast -97.4% | MDA-MB-435 melanoma -91.4% | SW-620 colon -50.8% | MCF7 breast -73.1% | HCT-116 colon -94.3% | HCC-2998 colon -59.4% | KM12 colon -61.9%
inactive: NCI/ADR-RES ovarian 54.3%
